Values joined by “and” are separate entries in the source; they are usually repeats but may differ in a detail not shown here. Equal entries are not always repeated. A number with no mark means an inactive call. Results filed as inconclusive are left out. Active and inactive are the calls of the source. Unless noted, the call rests on the fitted dose curve; in most records, active means well fitted curve in the direction sought with a large enough effect in the repeat runs; inconclusive means weak or mixed curves; inactive means no such curve, though single readings can be large; an effect the other way counts as inactive or inconclusive.

These results are taken from PubChem BioAssay (NCATS).

Experiment [1] can be described thus: qHTS assay for small molecule agonists of the antioxidant response element (ARE) signaling pathway measured by Nrf2-dependant transcriptional activity (AID 720636).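 Further: HepG2 cells with an ARE-driven luciferase reporter; % of control where 0% means no effect.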 The method in brief: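 In HepG2 cells engineered with an Nrf2-responsive luciferase gene, ARE induction was quantified as luminescence after 16 hr compound treatment at 37 C.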
(Quantitative high-throughput screening tests each substance at several concentrations.)

A short description of experiment [2]: qHTS assay for small molecule agonists of the antioxidant response element (ARE) signaling pathway measured by Nrf2-dependant transcriptional activity - cell viability counter screen (AID 720653). Further: on the % scale 0 is the no-effect control and ±100 the full control effect. To be noted: ARE-bla HepG2 viability, CellTiter-Glo ATP luminescence, 16 h; max response: stronger effect = lower value. The method in brief: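 ARE-bla HepG2 cells treated with compounds for 16 h at 37C; this counter screen measures viability as intracellular ATP by CellTiter-Glo luminescence after 30 min at room temperature.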

A short description of experiment [3]: qHTS assay for small molecule antagonists of the retinoid-related orphan receptor gamma (ROR-gamma) signaling pathway - cell viability counter screen (AID 720652).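 Further: CHO reporter cells with doxycycline-induced ROR-gamma expression; series mostly up to about 92 µM; compound exposure lasted 16 hr before ATP read; on the % scale 0 is the no-effect control and ±100 the full control effect.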 The method in brief:
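CHO RORE-LUC/TET-ROR line, 1,000 cells/well, 37 C 5% CO2 5 hr; cpd or DMSO + doxycycline induction, 16 hr. CellTiter-Glo, 30 min RT, luminescence = ATP content.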

The target in experiment [4] is T1, Hexokinase-4 (Homo sapiens) + Glucokinase regulatory protein (Homo sapiens) (UniProt P35557+Q14397). Briefly: qHTS assay for inhibitors of recombinant human GCK-GKRP interaction: Diaphorase-coupled assay (AID 743205; active means well fitted curve in the direction sought with a large enough effect; an effect the other way counts as inactive or inconclusive). A digest of the protocol:
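Resorufin fluorescence (525/590 nm), read each minute over 30 min, reports GCK activity coupled via G6PDH and diaphorase. Reaction: 10 nM GST-GCK, 10 nM FLAG-GKRP, 5 mM glucose, 0.4 mM ATP, 0.15 mM NADP+, 0.1 mM resazurin.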

Experiment [5] addresses T1, Hexokinase-4 (Homo sapiens) + Glucokinase regulatory protein (Homo sapiens). Briefly: qHTS assay for inhibitors of recombinant human GCK-GKRP interaction: HTRF assay (AID 743207; active means well fitted curve in the direction sought with a large enough effect; an effect the other way counts as inactive or inconclusive;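 further: 0% = DMSO with GCK present and -100% = DMSO wells lacking GCK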). The method in brief: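 HTRF read-out (ex 320 nm; 615/665 nm emission) after 60 min RT equilibration of 5 nM GST-GCK, 5 nM FLAG-GKRP, 2 uM S6P, compound and anti-FLAG/anti-GST detection antibodies; signal normalized between DMSO wells with and without GCK.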

T1 sequence (P35557 whole entry, looked up): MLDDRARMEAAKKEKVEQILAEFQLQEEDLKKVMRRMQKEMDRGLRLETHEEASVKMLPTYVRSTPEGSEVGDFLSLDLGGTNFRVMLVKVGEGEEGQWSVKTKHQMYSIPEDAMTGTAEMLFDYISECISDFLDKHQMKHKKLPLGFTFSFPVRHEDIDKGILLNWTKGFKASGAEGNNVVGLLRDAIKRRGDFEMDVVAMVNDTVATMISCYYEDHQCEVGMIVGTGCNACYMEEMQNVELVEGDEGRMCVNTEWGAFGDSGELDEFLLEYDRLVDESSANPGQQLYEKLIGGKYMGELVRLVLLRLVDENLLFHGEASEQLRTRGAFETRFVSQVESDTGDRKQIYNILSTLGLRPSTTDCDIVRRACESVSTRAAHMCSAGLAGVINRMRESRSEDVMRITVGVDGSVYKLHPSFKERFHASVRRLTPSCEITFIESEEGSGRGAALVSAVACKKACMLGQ
T1 sequence (Q14397 whole entry, looked up): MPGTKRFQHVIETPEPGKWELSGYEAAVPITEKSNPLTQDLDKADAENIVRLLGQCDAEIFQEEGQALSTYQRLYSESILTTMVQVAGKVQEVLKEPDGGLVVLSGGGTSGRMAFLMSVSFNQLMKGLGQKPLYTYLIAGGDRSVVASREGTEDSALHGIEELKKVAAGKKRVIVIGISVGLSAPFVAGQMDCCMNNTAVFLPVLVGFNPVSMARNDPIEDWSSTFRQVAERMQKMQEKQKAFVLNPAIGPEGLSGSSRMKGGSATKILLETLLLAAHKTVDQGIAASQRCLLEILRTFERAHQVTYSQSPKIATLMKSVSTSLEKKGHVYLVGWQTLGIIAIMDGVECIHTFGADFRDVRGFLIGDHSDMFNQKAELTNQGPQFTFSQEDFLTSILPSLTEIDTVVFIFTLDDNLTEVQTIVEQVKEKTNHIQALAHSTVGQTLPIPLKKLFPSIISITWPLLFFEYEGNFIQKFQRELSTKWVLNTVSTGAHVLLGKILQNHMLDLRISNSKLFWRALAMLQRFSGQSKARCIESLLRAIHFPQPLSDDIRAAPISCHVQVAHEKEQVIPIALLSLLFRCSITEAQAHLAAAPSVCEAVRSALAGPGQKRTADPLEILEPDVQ

In the case of `O=C(Nc1ccccc1-c1ccc(Cl)cc1)c1cccnc1Cl`, in experiment [1], the Potency result was “inactive”. Further, the max response in experiment [2] is -1.23%.
The corresponding values for `O=[N+]([O-])/N=C1\NCCN1Cc1ccc(Cl)nc1` are “inactive” and 8.85%.
Turning to `Nc1cccc2c(N)cccc12`, the max response in experiment [2] was -13.9%.
As to `Nc1ccc(Sc2ccc(N)cc2)cc1`, the Potency result in experiment [1] and in experiment [3] was “inactive” throughout. For the same molecule, in experiment [2], the max response is 10% and -10.9%.
Turning to `O=C(O)COc1nc(Cl)c(Cl)cc1Cl`, the Potency result in experiment [1] was “inactive”. Besides, in experiment [2], the max response is -15.1%.
The corresponding values for `Nc1c(Cl)c(Cl)c(Cl)c(Cl)c1Cl` are “inactive” and 1.83%.
On to `CS(=O)(=O)c1ccc(C(=O)C2C(=O)CCCC2=O)c([N+](=O)[O-])c1`, for which the Potency result in experiment [1] is “inactive”. Further, the max response in experiment [2] is -7.62%.
On to `CCCCCCCCCC(CC)c1ccc(S(=O)(=O)O)cc1` (centres undefined), for which, in experiment [1], the Potency result is “inactive”. Besides, in experiment [2], the max response is -0.0281% and -4.65%.
Turning to `O=C(O)c1cc(Oc2ccc(C(F)(F)F)cc2Cl)ccc1[N+](=O)[O-]`, in experiment [1], the Potency result was “inactive”. Further, in experiment [2], the max response was -5.54%.
In the case of `CCCCC(CC)COC(=O)c1ccccc1C(=O)OCC(CC)CCCC` (centres undefined), the Potency result in experiment [1] and in experiment [3] was “inactive” throughout. In experiment [2], the max response was -8.88% and -12.5%.
For `CC(C)(C)C(O)C(Oc1ccc(Cl)cc1)n1cncn1` (centres undefined), the Potency result in experiment [1] was “inactive”. In experiment [2], the max response was -9.81%.
For `O=S(=O)(O)C(F)(F)C(F)(F)C(F)(F)C(F)(F)C(F)(F)C(F)(F)C(F)(F)C(F)(F)F`, in experiment [1], the Potency entry is “inactive”. For the same molecule, the max response in experiment [2] was 2.35% and -3.55%.
Turning to `CC(C)Oc1cccc(NC(=O)c2ccccc2C(F)(F)F)c1`, the Potency result in experiment [1] was “inactive”. Moreover, the max response in experiment [2] is -3.23%.
In the case of `C=CCC1=C(C)C(OC(=O)C2C(C=C(C)C)C2(C)C)CC1=O` (centres undefined), the Potency entry in experiment [1] was “inactive”. Moreover, the max response in experiment [2] was 6.17% and -10.4%.
Turning to `ClC1=C(Cl)[C@]2(Cl)[C@@H]3[C@@H]4C[C@@H]([C@H]5O[C@@H]45)[C@@H]3[C@@]1(Cl)C2(Cl)Cl`, the Potency result in experiment [1] was “inactive”. Also, the max response in experiment [2] was -16.9%.
As for `O=[N+]([O-])c1c(Cl)c(Cl)cc(Cl)c1Cl`, the Potency result in experiment [1] and in experiment [3] was “inactive” throughout. Also, in experiment [2], the max response was 0.0593%.
On to `COc1nn(CSP(=S)(OC)OC)c(=O)s1`, for which, in experiment [1], the Potency result was “inactive”. The max response in experiment [2] was -11.6%.
`CCCCCCCCCCCCCCCC[N+](C)(C)C`: the Potency result in experiment [1] was “inactive”. In experiment [2], the max response was -27.3% and -1.44%.
On to `O=[N+]([O-])c1c2ccccc2cc2ccccc12`, for which, in experiment [3], the Potency result is “inactive”. In experiment [2], the max response is -1.85%.
`COCCOCCO`: the Potency result in experiment [1] was “inactive”. For the same molecule, the max response in experiment [2] was -0.036% and -2.85%.
Turning to `Nc1ccc(Cl)cc1N`, the Potency result in experiment [3] was “inactive”. In experiment [2], the max response is -19.8%.
As for `Nc1ccc(N=Nc2ccccc2)cc1`, the max response in experiment [2] was -5.85%.
Consider `O=S(=O)(c1ccc(Cl)cc1)c1ccc(Cl)cc1`, for which the Potency entry in experiment [1] and in experiment [3] was “inactive” in each case. Further, the max response in experiment [2] is -11% and -26.7% and -18.8%.
Turning to `C[C@]12N[C@H](Cc3ccccc31)c1ccccc12`, the outcome in experiment [4] and in experiment [5] was inactive.
For the molecule `Nc1ccc(Cl)cc1`, the Potency entry in experiment [1] and in experiment [3] was “inactive” each time. Besides, in experiment [2], the max response is -5.98%.
As to `CCCCCC[C@H]1C(=O)O[C@H](C)[C@H](NC(=O)c2cccc(NC=O)c2O)C(=O)O[C@@H](C)[C@@H]1OC(=O)CC(C)C`, in experiment [1], the Potency result was “inactive”. Moreover, the max response in experiment [2] was -26.8%.
Regarding `Cc1cc(O)ccc1Cl`, the Potency entry in experiment [1] and in experiment [3] was “inactive” throughout. The max response in experiment [2] was 3.07%.
Turning to `CCCCCCCCc1ccc(O)cc1`, the max response in experiment [2] is -0.124% and 0.446%.
